Results: PubChem BioAssay (NCI)
This is part of a sample that, as a whole, favours compounds with a hit. Of some 83,000 tested, about 20% had one in any assay.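 Assay: single dose, 48 h. Readout: percent growth (0 = no net growth; negative = cell death). Active: <10.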 Unmarked numbers belong to inactive results. Activity calls are given as the source filed them.

What follows are compounds tested on K-562 leukemia (assay: NCI-60 one-dose screen, 48 h (100 = growth as untreated, 0 = no growth, -100 = all killed)). Settings: 10 µM unless noted.

First: COc1cc(C2CC(C3C(=O)N(C)C(=O)N(C)C3=O)=NN2C=O)cc(OC)c1OC (stereo unspecified)
Second: Clc1ccc(C2=NN(c3ccc(Cl)cc3)C(c3cccc(Nc4ccnc5cc(Cl)ccc45)c3)C2)cc1 (stereo unspecified)
The growth of the first is higher: 88% for the first, 75.1% for the second.

Compared with `C=C1CCC2C3(C)COC(c4ccccc4)OC3CCC2(C)C1C/C=C1/C(=O)OCC1OC(C)=O` (stereo unspecified), `O=C(C(=O)N1CCOCC1)c1cn(CCCn2cc(C(=O)C(=O)N3CCOCC3)c3ccccc32)c2ccccc12` is higher in growth: 74.2% for the first, 111% for the second.

First: CC(=O)N1N=C(c2ccc(Nc3nc(NCCO)nc(NCCO)n3)cc2)CC1c1ccc(Cl)cc1 (stereo unspecified)
Second: C/C=C(/C(=C/C)c1ccc(O)cc1)c1ccc(O)cc1
The growth of the first is higher: 119% for the first, 22.8% for the second.

First: O=C(c1ccccc1)c1ccc(Oc2ccc([N+](=O)[O-])cc2[N+](=O)[O-])cc1
Second: Cc1csc(C#Cc2cncc(O)c2)n1
The growth of the first is lower: 11.9% for the first, 127% for the second.

For `CC(C)CC1NC(=O)C(CCCN)NC(=O)C(C(C)C)NC(=O)C2CCCN2C(=O)C(Cc2ccccc2)NC(=O)C(CC(C)C)NC(=O)C(CCCN)NC(=O)C(C(C)C)NC(=O)C2CCCN2C(=O)C(Cc2ccccc2)NC1=O` (stereo unspecified), the growth was -53.1% (active).
For `COc1cc(/C=C/C(=O)C(C(=O)/C=C/c2ccc(OC(=O)CCNC34CC5CC(CC(C5)C3)C4)c(OC)c2)C(=O)CCNC23CC4CC(CC(C4)C2)C3)ccc1OC(=O)CCNC12CC3CC(CC(C3)C1)C2` (stereo unspecified), the growth was 0.83% (active).
In the case of `COc1cc(/C=C/C(=O)CC(=O)/C=C/c2ccc(OC(=O)CCNC34CC5CC(CC(C5)C3)C4)c(OC)c2)ccc1OC(=O)CCNC12CC3CC(CC(C3)C1)C2`, the growth is reported as 7.62% (active).
